# Bioassay records (PubChem)
# VACV Venus inh: inhibitors of vaccinia virus (Venus reporter) | Vaccinia virus Venus reporter expression, fluorescence | Potency, µM (titrated, usually from 36.5 µM), without a hit: top-dose activity change, negative = inhibition, usual class: inhibitors | hit rate 0.46% among 330,000 | AID 720580; calls by dose curve; tested in A549 cells; also: nearly all actives have a fitted effect of over 30% in size
# RE007 growth inh: less growth of the S. pombe RE007 Vpr strain. S. pombe RE007 Vpr strain, BacTiter-Glo ATP luminescence, 24 h. Potency, µM (doses to about 92.2 µM), for inactives: top-dose activity change, negative = less growth, most hits filed as inhibitors. hit rate 0.21% among 360,000. AID 651644; active = well fitted falling curve with a large enough effect; inconclusive = small, poorly fitted or top-dose-only effect; inactive = no such curve, though single readings can be large or run the other way; also: nearly all actives have a fitted effect of over 50% in size
#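 Fission yeast RE007 carrying one integrated HIV-1 vpr copy, seeded at OD 0.01 in PMG+AL medium with 23 nL pinned compound. Grown 24 h at 30 degrees; viability read by BacTiter-Glo luminescence after 5 min.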
# Vaccinia mCherry: vaccinia inhibition (mCherry reporter); Vaccinia virus mCherry reporter infection, fluorescence; Potency, µM (titrated, usually from 36.5 µM), for inactives: top-dose activity change, negative = inhibition, actives largely listed as inhibitors; hit rate 0.63% among 310,000; calls by dose curve; tested in A549 cells; also: nearly all actives have a fitted effect of over 35% in size
# LmPK inhibitor: inhibitors of Leishmania mexicana pyruvate kinase; AID 1721; purified LmPK, Kinase-Glo ATP luminescence, 1 h; hit rate 0.37% among 290,000; Potency, µM (doses to about 57.5 µM), inactives show top-dose activity change, negative = inhibition, most hits filed as inhibitors; Q27686
# Target sequence (Q27686 whole entry, looked up): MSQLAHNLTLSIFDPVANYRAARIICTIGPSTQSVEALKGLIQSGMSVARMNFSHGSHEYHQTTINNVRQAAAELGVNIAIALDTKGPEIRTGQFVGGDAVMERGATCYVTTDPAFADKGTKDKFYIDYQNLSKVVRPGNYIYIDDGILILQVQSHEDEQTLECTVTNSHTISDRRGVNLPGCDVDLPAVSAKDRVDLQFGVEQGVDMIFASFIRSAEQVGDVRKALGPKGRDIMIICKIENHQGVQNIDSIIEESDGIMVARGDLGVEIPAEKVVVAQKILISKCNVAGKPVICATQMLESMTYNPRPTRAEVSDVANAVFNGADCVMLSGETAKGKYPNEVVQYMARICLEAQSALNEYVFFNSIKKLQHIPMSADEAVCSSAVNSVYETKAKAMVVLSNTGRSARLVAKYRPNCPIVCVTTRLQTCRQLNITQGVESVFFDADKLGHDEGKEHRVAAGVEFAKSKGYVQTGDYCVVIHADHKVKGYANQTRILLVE
#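 Purified LmPK (0.1 nM) with 0.5 mM PEP and 0.1 mM ADP in imidazole buffer pH 7.2 with MgCl2/KCl, 1 h at room temperature. ATP formed was read by luciferase luminescence and normalized to no-enzyme and uninhibited controls.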
# Tb PYK inh: inhibitors of Trypanosoma brucei pyruvate kinase. Q57TT1. TbPYK enzyme, Kinase-Glo Plus ATP luminescence, 45 min. Potency, µM (highest dose often 76.8 µM), for inactives: top-dose activity, negative = inhibition, most hits filed as inhibitors. hit rate 0.12% among 410,000; also: nearly all actives have a fitted effect of over 50% in size
#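 Luminescence from Kinase-Glo Plus, added after a 45-minute room-temperature reaction, served as the end-point read-out. The enzyme and substrate were preincubated with compound before ADP (130 uM final) initiated turnover. Concentration-effect curves came from normalized qHTS data.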
# AMA1-RON2 inh: inhibitors of Plasmodium falciparum AMA1-RON2 interaction; AlphaScreen AMA1-biotinylated RON2 peptide binding; Potency, µM (doses to about 58.2 µM), for the others: at the highest dose activity change, negative = inhibition, hits mostly inhibitors; hit rate 0.2% among 360,000;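 also: 0% = vehicle wells and -100% = peptide control; nearly all actives have a fitted effect of over 45% in size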
#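 AMA1 (3D7) with his tag at 25 nM final met compounds first, then biotinylated RON2 peptide at 25 nM; detection used donor plus acceptor beads, 10 µg/mL apiece, read by AlphaScreen after 30 min at room temperature.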
# An asterisk follows results filed as active; i = inactive; ? = inconclusive; . = not tested or not shown; [ ] = another dose, or the depositor's remark. Only some compounds are listed: those with a hit (about 1.3% of all), similar ones and a draw of the others. Unless noted, calls follow the shape of the dose curve; as a rule, active = well fitted curve in the direction sought with a large enough effect; inconclusive = small, poorly fitted or top-dose-only effect, or another doubt; inactive = no such curve, though single readings can be large; an effect the other way counts as inactive or inconclusive. Unless noted, % is scaled to controls: 0 for no effect and ±100 for the full control effect; potency is read from the fitted curve at half-maximal effect.
SMILES,VACV Venus inh,RE007 growth inh,Vaccinia mCherry,LmPK inhibitor,Tb PYK inh,AMA1-RON2 inh
CCC1(C2CCN(Cc3ccccc3Cl)CC2)NC(=O)N(CC2COc3ccccc3O2)C1=O (centres undefined),-19%,.,-18%,.,.,.
O=[N+]([O-])c1ccc(N2CCN(Cc3ccccc3)CC2)c2c1no[n+]2[O-],4%,?,?,.,-11%,22µM*
CCCOc1ccc(C(=O)NNC(=S)NC(=O)c2cccs2)cc1,?,-9%,10µM*,2%,-4%,62%
O=C(NN1C(=O)/C(=C/C=C/c2ccccc2)SC1=S)c1ccncc1,19%,-23%,i,13%,-2%,3%
CC(=O)OC(C)CS(=O)(=O)c1ccccc1 (centres undefined),7.9µM*,10%,7.9µM*,5%,3%,-6%
Cc1ncc2c(c1CNC(=O)/C=C/c1cccs1)CCN(C(=O)c1c(C)noc1C)C2,8%,.,-14%,.,.,.
CCN1CCN(Cc2ccc(NC(=O)c3ccc(C)c(NC(=O)c4cncc(-c5cccs5)c4)c3)cc2C(F)(F)F)CC1,16µM*,3%,?,.,-3%,?
Oc1ccc(C=NNc2nc3ccccc3s2)c(O)c1,?,1%,5µM*,.,-6%,47%
Cc1cccc(OCC(=O)Nc2cccc(C(=O)OCc3cc(=O)n4c(C)csc4n3)c2)c1,-19%,.,-18%,.,1%,.
Cc1cc(N/N=C/c2cccc([N+](=O)[O-])c2)nc(-n2nc(C)cc2C)n1,-1%,-5%,i,5%,-10%,3%
CCc1sc(C(C2C(=O)CC(C)(C)CC2=O)C2C(=O)CC(C)(C)CC2=O)cc1[N+](=O)[O-],2%,0%,i,-1%,25µM*,-1%
CCN(CC)C(=O)CC(c1ccc(N(C)C)cc1)c1c(OC)cc(OC)c2ccc(=O)oc12 (centres undefined),-10%,7%,i,3%,-25%,-12%
OCCN1CCN(Cc2ccc3c(c2)CN(Cc2ccc4ccccc4c2)CCO3)CC1,10%,.,-11%,.,.,.
C/C(CC1CC(C)OC1=O)=N\NC(N)=S (centres undefined),.,-7%,.,1%,-3%,44%
Cc1nn(C)cc1-c1n[nH]c(=S)n1-c1ccc(Cl)cc1,8%,11%,i,7.9µM*,?,45%
Cc1cc(C)cc(NS(=O)(=O)c2ccc3[nH]cc(C(=O)NCc4ccco4)c(=O)c3c2)c1,11µM*,4%,10µM*,2%,0%,8%
CC(=O)OCC(=O)[C@@]1(O)[C@H](C)C[C@H]2C3C[C@H](F)C4=CC(=O)C=CC4(C)C3[C@@H](O)CC21C (some centres undefined),.,.,.,.,-5%,.
CC(C)[C@H](CO)Nc1nc(Nc2ccc(C(=O)O)c(Cl)c2)c2ncn(C(C)C)c2n1,.,.,.,.,-3%,.
COc1ccc(/C(=N/Nc2ncnc3ccccc23)C(=O)O)cc1,-26%,-3%,10µM*,1%,4%,52%
COc1cccc(C(=O)N2CCCC(c3nc(SCCN4CCOCC4)ncc3C)C2)c1 (centres undefined),-3%,.,-9%,.,.,.
COc1ccc(-c2cc(C(=O)N/N=C/c3ccc4c(c3)OCO4)c3ccccc3n2)c(OC)c1,6%,16%,?,6%,0%,22%
O=C(c1ccccc1)n1ccn(-c2ccccc2)c1=S,.,-3%,.,-2%,5%,-8%
COc1ccccc1OCCn1cc(/C=N/NC(N)=S)c2ccccc21,1.3µM*,-5%,?,5%,-7%,49%
Cc1ccc(NC(=O)c2cc(N3C(=O)C=CC3=O)ccc2Cl)cc1C,0%,10µM*,-9%,28%,?,-7%
CCCOCc1cc(CN2CCN(c3cccc(Cl)c3)CC2)c(O)c2ncccc12,-23%[7.34 µM],.,2.8µM*,.,-4%,.
SMILES,VACV Venus inh,RE007 growth inh,Vaccinia mCherry,LmPK inhibitor,Tb PYK inh,AMA1-RON2 inh
Nn1c(Cc2cccc3ccccc23)n[nH]c1=S,.,8%,.,9%,?,120%
O=C(CCN1CCN(C(c2ccccc2)c2ccccc2)CC1)N/N=C/c1ccc(O)cc1O,?,-2%,20µM*,0%,-7%,29%
COc1cccc2cc(C(=O)N(Cc3cccs3)Cc3cccs3)c(=O)oc12,-13%,.,-4%,.,.,.
O=C1NC(=S)N(c2ccccc2)C(=O)/C1=C/c1ccco1,30%,2%,i,17%,?,8.9µM*
C#CCN(C[C@@H]1[C@@H](OC(=O)Nc2cccs2)[C@@H](OC(=O)Nc2cccs2)Cn2c(=O)ccc(=O)n21)S(=O)(=O)c1ccc(C)cc1,8.9µM*,7%,?,.,-3%,-2%
CCOC(=O)N1CCN(Cc2ccc3c(c2)CN(C(=O)c2ccc4ncccc4c2)CCO3)CC1,-23%,.,-21%,.,.,.
CCN(CC)S(=O)(=O)c1ccc(-c2nnc(SCC(=O)N3c4ccccc4CC3C)o2)cc1 (centres undefined),?,0%,0.63µM*,3%,-10%,4%
CCCCn1nc2cc(C(=O)NCC34CC5CC(CC(C5)C3)C4)ccc2c1OC,?,-7%,6.3µM*,-1%,-4%,4%
COc1ccccc1OC1=NS(=O)(=O)c2ccccc21,-9%,17%,-6%,13µM*,0%,-16%
CC#CCC(C)[C@H](O)/C=C/C1[C@H](O)C[C@@H]2C/C(=C\CCCC(=O)O)C[C@H]12 (some centres undefined),.,.,.,.,1%,.
Cc1ccc(N(C(=O)CCl)C(C(=O)NC2CCCCC2)c2cccnc2)cc1C (centres undefined),7.1µM*,3%,?,0%,-5%,-6%
O=C(Cc1ccccc1)Nc1c[nH]c(=O)[nH]c1=O,-6%,-13%,-14%,10%,-3%,-19%
Cc1ccc(/C=C(\C#N)c2nn(-c3ccccc3)c(N)c2C#N)cc1,?,.,10µM*,1%,-15%,-7%
COc1cccc(-c2nc(CS(=O)(=O)CC(=O)NCc3cccc(Cl)c3)c(C)o2)c1,-9%,.,-8%,.,1%,.
COc1ccccc1C1Nc2cccc3cccc(c23)N1,.,7.1µM*,.,0%,-9%,-28%
COCC1=C(C(=O)OC(C)OC(=O)OC(C)C)N2C(=O)C(NC(=O)/C(=N\OC)c3csc(N)n3)C2SC1 (centres undefined),.,.,.,.,-3%,.
Cc1ccc(NC2=C(N3CCOCC3)C(=O)c3ccccc3C2=O)cc1,-28%,?,-11%,-20%,-4%,24µM*
